Bioassay records: PubChem, The Scripps Research Institute Molecular Screening Center
GPR151 ag – activators of human GPR151; PathHunter beta-arrestin GPR151 cells, luminescence; AID 1508602; 650,000 compounds, 1% hits; activation, % at 11.2 µM; in the data active = activation above about 4.9%;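 note: 0% = median of compound wells and 100% = cells with positive control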
Target sequence (Q8TDV0 whole entry, looked up): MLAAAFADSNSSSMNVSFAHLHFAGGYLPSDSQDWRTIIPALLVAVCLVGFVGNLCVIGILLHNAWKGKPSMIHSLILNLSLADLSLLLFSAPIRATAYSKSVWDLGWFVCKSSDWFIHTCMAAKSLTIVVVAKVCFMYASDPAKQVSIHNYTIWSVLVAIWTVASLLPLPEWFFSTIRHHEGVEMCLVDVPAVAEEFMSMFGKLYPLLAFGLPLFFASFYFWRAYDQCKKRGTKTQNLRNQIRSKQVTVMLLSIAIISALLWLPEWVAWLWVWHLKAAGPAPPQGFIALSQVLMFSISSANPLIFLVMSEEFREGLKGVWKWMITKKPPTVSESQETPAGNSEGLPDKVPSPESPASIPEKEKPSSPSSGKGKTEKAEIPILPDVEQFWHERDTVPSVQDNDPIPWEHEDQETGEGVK
FBW7 act – activators of human E3 ligase FBW7. AlphaScreen FBW7–phospho-cyclin E peptide binding, activator screen. normalized activity (activation), % at 26.1 µM. 650,000 compounds, 0.13% hits. AID 1259310; in the data active = normalized activity above about 1.9%;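 note: purified mutant Fbw7 with reduced substrate affinity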
MITF inh – inhibitors of human MITF; AlphaScreen MITF homodimerization, bead proximity signal; inhibition, % at 2.6 µM; 650,000 compounds, 0.91% hits; AID 1259374; in the data active = inhibition above about 50%;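 note: 0% = vehicle wells with protein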
TEAD-YAP block – TEAD-YAP interaction inhibition; 640,000 compounds, 1.4% hits; HEK-TIYL cells, TEAD-Gal4/YAP UAS-luciferase luminescence; inhibition, % at 9.12 µM; AID 1259422; in the data active = inhibition above about 32%;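 note: 0% = median of test compound wells and 100% = reference inhibitor wells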
GPR151 conf act – confirmation of human GPR151 activators | 6,700 tested, under 10 active | AID 1508609 | shares compounds with GPR151 ag | GPR151 PathHunter beta-arrestin cells, luminescence, 90 min; % of EA-reagent control over plate median | activation, % at 11.2 µM;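 active = mean percent activation across replicates above the confirmation screen cutoff of 4.91%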
GPR119 ag – activates human GPR119 in a GPR151 counter-screen; 6,700 compounds, 0.3% hits; AID 1508611; shares compounds with GPR151 ag; GPR119 PathHunter beta-arrestin cells, luminescence, 90 min; 0 = compound-well median, 100 = enzyme-acceptor control; activation, % at 11.2 µM;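 active = mean percent activation in the counterscreen above 29.09%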;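 note: counterscreen on off-target GPR119 to flag nonselective hits from the GPR151 activator screen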
The depositor's hits bear a star; nt = no result given; ! = repeats disagree. Shown are actives, neighbours in structure and some others; about 3.5% of the full set was active somewhere.

SMILES | GPR151 ag | FBW7 act | MITF inh | TEAD-YAP block | GPR151 conf act | GPR119 ag
Cn1c(NC(=O)c2ccc(Cl)c(Cl)c2)nc2ccccc21 | 0 | 0 | 22 | -20 | nt | nt
Cc1nnc(N/N=C/c2cc(C)n(-c3ccc(F)cc3)c2C)n1N | 6.3* | 0 | 0 | 10 | -1 | -14
CC1=C(C(=O)N2CCOCC2)C(c2ccc(Cl)cc2)NC(=S)N1 (stereo not drawn) | 0 | 0 | -11 | -4 | nt | nt
COCCn1nnnc1C(c1cc2cccc(C)c2[nH]c1=O)N1CCCCC1 (stereo not drawn) | 5.2* | 0 | 0 | 5 | 0 | 1
O=C(Cc1c(O)c2ccccc2[nH]c1=O)NCCO | 1 | 0 | -2 | 3 | nt | nt
N#Cc1c(-c2ccc(OCc3ccccc3)cc2)c2c([nH]c1=S)CCCC2 | 0 | 0 | 6 | -1 | nt | nt
COc1cc(NC(=O)NCc2cccs2)c2ncccc2c1 | 5.6* | -1 | -1 | 8 | 0 | -4
O=C(c1ccccc1[N+](=O)[O-])N(Cc1ccc(Cl)cc1)C1CCS(=O)(=O)C1 (stereo not drawn) | 5.0* | 0 | -14 | 0 | 1 | -2
Cc1cccc(CCC(=O)Nc2n[nH]c3nc(C)cc(C(F)(F)F)c23)n1 | 1 | 0 | -3 | 4 | nt | nt
Cc1ccc(C)c(CSc2nc3nc(C)c(Cc4c(F)cccc4Cl)c(C)n3n2)c1 | 6.3* | 0 | 2 | 3 | 0 | 11
Cc1ccc(CN2CCN(C/C=C/c3ccc(F)cc3)CC2CCO)o1 (stereo not drawn) | 13* | 0 | 12 | 5 | 0 | -5
COc1ccc(CCNC(=O)COc2ccc(C(C)C)cc2)cc1 | 6.7* | 0 | -6 | 3 | 0 | -12
Cc1ccc(CNC(=O)[C@@H]2C[C@H](n3cnnn3)CN2Cc2ccc(Cl)cc2)cc1 | 0 | 0 | -7 | -6 | nt | nt
CCOc1cccc(CN2CCC(C(=O)NCc3ccccn3)CC2)c1O | 8.7* | 0 | 54* | 8 | -1 | -3
C=CCOc1ccc(C(=O)Nc2ccc(OC)c(OC)c2)cc1 | -1 | 0 | -2 | -40 | nt | nt
CC(=O)Oc1cc(C(=O)Nc2ccc(F)cc2)cc(C(=O)Nc2ccc(F)cc2)c1 | 0 | 0 | 15 | 18 | nt | nt
O=C(/C=C/c1ccco1)Nc1cccc2ccccc12 | -1 | 0 | 13 | -17 | nt | nt
CC1CCCC(NS(=O)(=O)c2cc3c(cc2Cl)NC(=O)CO3)C1C (stereo not drawn) | 7.8* | 0 | 14 | 4 | 0 | 6
CC(C)CCNc1c(-c2ccccc2)c(=O)c1=O | 6.9* | 0 | -9 | 8 | 1 | 0
CC(=O)c1ccc(N2C(=O)C3C(C2=O)C2(CO)C=CC3(C)O2)cc1 (stereo not drawn) | 5.5* | 0 | 9 | 1 | 0 | -5
CCN(C(=O)CC(C)C)c1nnc(-c2ccccc2C)s1 | -1 | 0 | -3 | -24 | nt | nt
CC(=O)NCc1ccc(-c2nc3ccccc3s2)cc1 | -5 | 0 | -4 | -3 | nt | nt
Cc1ccc(-n2ncc3c(=O)n(CC(=O)Nc4cccc5ccccc45)cnc32)cc1C | 6.7* | 0 | -7 | 5 | 0 | 11
Cc1[nH]ncc1-c1ccc(NC(=O)C2COc3ccc(F)cc3C2)c(N(C)CCN(C)C)c1 (stereo not drawn) | -1 | 0 | 6 | 0 | nt | nt
CCN1CCN(c2nc3c(c(=O)n(C)c(=O)n3C)n2CCSc2ncccn2)CC1 | 8.0* | 0 | -3 | 2 | 0 | 4
SMILES | GPR151 ag | FBW7 act | MITF inh | TEAD-YAP block | GPR151 conf act | GPR119 ag
COC(=O)C1CCN(Cc2ccccc2OCC(O)CN2CCc3ccccc3C2)CC1 (stereo not drawn) | 0 | 0 | 1 | -3 | nt | nt
CCCCN1C(=O)C2C(C(=O)Nc3ccc(C)c(Cl)c3)C3C=CC2(O3)C1C(=O)NC1CCCCC1 (stereo not drawn) | 9.6* | 0 | -13 | -5 | 0 | 3
CCN1CCN(S(=O)(=O)c2cc(C(=O)Nc3cccc(C)c3)ccc2F)CC1 | 6.1* | 0 | 9 | -4 | -1 | -7
COc1ccc(Cc2nn3c(-c4ccc(C)cc4)nnc3s2)cc1 | 6.4* | 0 | 12 | 8 | 0 | 0
CCC(C)CC(=O)N1CCC(C2(CCC(C)C)NC(=O)N(CCN(C)C)C2=O)CC1 (stereo not drawn) | 7.5* | 0 | 7 | 8 | 0 | -4
Nc1nn(S(=O)(=O)Cc2ccc(Br)cc2)cc1-c1ccccc1 | 0 | 0 | -1 | 7 | nt | nt
COC(=O)C(COCc1ccccc1)NC(=O)C(CC(N)=O)NC(=O)OC(C)(C)C (stereo not drawn) | 0 | 0 | 11 | -1 | nt | nt
O=C(COC(=O)/C=C/c1ccco1)NC1CCCCC1 | 4 | 0 | 8 | 7 | nt | nt
O=C(CCN1N=C(c2ccccc2)CCC1=O)NCc1ccc2c(c1)OCO2 | 7.2* | 0 | -1 | 8 | 0 | -5
Fc1cccc(-c2nc3ccccc3[nH]2)c1 | -5 | 0 | 1 | -43 | nt | nt
Cc1ccc(CNC(=O)c2sccc2-n2cccc2)cc1 | 5.6* | 0 | 16 | 2 | 0 | 7
CC1=NOC(=O)/C1=C\c1ccc(-c2ccc(Cl)c(C(=O)O)c2)o1 | 0 | 0 | 15 | -1 | nt | nt
CCn1c(N)c(C(=O)NCC2CCCO2)sc1=S (stereo not drawn) | 5.6* | 0 | -18 | -5 | 1 | 7
COC(=O)c1ccccc1OC1OC(COC(C)=O)C(OC(C)=O)C(OC(C)=O)C1OC(C)=O (stereo not drawn) | 0 | 0 | 7 | 10 | nt | nt
Cc1ccccc1N/C(N)=N/c1nc(C(F)(F)F)cc(=O)[nH]1 | 8.2* | 0 | 11 | 4 | 1 | 8
O=C(C[n+]1cccc(Br)c1)c1cccs1 | 7.8* | 1 | -13 | 0 | -1 | -6
Cc1nccn1CC(O)COc1cccc2ccccc12 (stereo not drawn) | 0 | 0 | 2 | 11 | nt | nt
Cc1nn(C)c(Cl)c1CN1CCN(C2CCCCC2)C(CCO)C1 (stereo not drawn) | 8.9* | 0 | 9 | 8 | 0 | -1
COc1ccccc1/C=C/C(=O)NCC(=O)N/N=C(/C)c1ccccc1 | -2 | 0 | 10 | -10 | nt | nt
Cc1ccc(CN2C(=O)C3CCCN3c3ccc(C#N)cc32)cc1 (stereo not drawn) | 5.6* | 0 | -3 | -4 | 1 | 7
COc1c(C)cc(C(=O)C2CCCN(S(=O)(=O)c3c(C)nn(C)c3Cl)C2)cc1C (stereo not drawn) | 8.7* | 0 | -2 | 0 | 0 | -3
N#Cc1cccc(-c2ccnc(Nc3ccc(S(N)(=O)=O)cc3)n2)c1 | 1 | 0 | 1 | -4 | nt | nt
COc1ccc(Cl)cc1NC(=S)N(Cc1cccc(Br)c1)CC1CCC(C(=O)O)CC1 (stereo not drawn) | 15* | 0 | -13 | 6 | -1 | 6
CCOCc1nnc(N)s1 | -1 | 0 | -2 | -4 | nt | nt
O=C(Nc1ccc(Cl)cc1Cl)c1nn2c(C(F)(F)F)cc(-c3ccccc3)nc2c1Br | 1 | 0 | -3 | 3 | nt | nt
